Among the data in PubChem BioAssay are growth inhibition, inhibition and outcome values, retold here.

Values without a mark were called inactive. For part of these data: Results with a measured potency or affinity are listed apart. The source made the active and inactive calls. Unless noted, the rule behind the calls is not given here.

Test [1] is described as follows: antimalarial activity against Dd2 strain (AID 2302;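 active = growth inhibition above 50% at the single 2 µM test dose, taken to imply half-maximal potency below 2 µM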;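 note: 0% = DMSO untreated growth and 100% = chloroquine plus artemisinin killed control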). As to conditions: P. falciparum Dd2 in RBCs, LDH growth readout, 72 h; at 2 µM; hits give high values.
Test [2] can be described thus: HepG2 cytotoxicity, primary screen, cytotoxicity control for P. falciparum antimalarial project, cell-based, ATP luminescence (AID 2303;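 active = inhibition above 50%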;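 note: 0% = DMSO wells and 100% = digitonin-killed cells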). As to conditions: HepG2 viability, 24-48 h, at 10 µM, hits give high values.
The target in test [3] is L-lactate dehydrogenase (Plasmodium falciparum (isolate CDC / Honduras)) (UniProt Q27743). Briefly: PfLDH activity inhibition – cell lysate, 3D7 strain, counter-screen for P. falciparum growth inhibition project (AID 2304).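 Note: 0% = vehicle and 100% = reference inhibitor.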 As to conditions: P. falciparum 3D7 crude extract, LDH APAD/NBT absorbance; at 2 µM; hits give high values. (In general: A counterscreen serves to expose hits that act by an unwanted route or on another target.)

Test [4] in a line: inhibition of 3D7 malaria parasite growth – strain 3D7 (AID 2306).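 Note: 0% = DMSO wells and 100% = chloroquine plus artemisinin control wells.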 As to conditions: P. falciparum 3D7 erythrocytic growth, LDH absorbance, 72 h; at 2 µM; hits give high values.
In test [5] the target is Calcium-dependent protein kinase 1 (Plasmodium falciparum (isolate 3D7)) (UniProt P62344). Briefly: PfCDPK1 kinase inhibitors, biochemical, TCAMS library (AID 1159585; cut-off not given, nearly all actives have IC50 up to about 0.98 µM;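 note: inhibitors leave more ATP so luminescence rises with inhibition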). To be noted: recombinant PfCDPK1, Kinase-Glo ATP depletion luminescence. For orientation: Kinase-Glo measures the ATP left after a reaction by luminescence.
For test [6], the target named is Plasmodium falciparum protein kinase 6 (PK6, PF3D7_1337100) (UniProt Q8IDW1). Description: PfPK6 kinase inhibitors, biochemical, TCAMS library (AID 1159586). To be noted: recombinant PfPK6, Kinase-Glo ATP depletion luminescence.
In test [7] the target is Protein kinase 7 (PK7), Plasmodium falciparum 3D7 (PF3D7_0213400) (UniProt Q7YTF7). Briefly: inhibition of Plasmodium PK7 catalytic activity – biochemical, TCAMS antimalarial set, Kinase-Glo luminescence (AID 1159587). As to conditions: recombinant PfPK7, Kinase-Glo ATP depletion luminescence.
In test [8] the target is Calcium-dependent protein kinase 4 (Plasmodium falciparum (isolate 3D7)) (UniProt Q8IBS5). Description: PfCDPK4 kinase inhibitors, biochemical, TCAMS library (AID 1159588; cut-off not given, nearly all actives have IC50 up to about 0.91 µM). As to conditions: recombinant PfCDPK4, Kinase-Glo ATP depletion luminescence.
Sequence of Calcium-dependent protein kinase 4 (Plasmodium falciparum (isolate 3D7)) (Q8IBS5 whole entry, looked up): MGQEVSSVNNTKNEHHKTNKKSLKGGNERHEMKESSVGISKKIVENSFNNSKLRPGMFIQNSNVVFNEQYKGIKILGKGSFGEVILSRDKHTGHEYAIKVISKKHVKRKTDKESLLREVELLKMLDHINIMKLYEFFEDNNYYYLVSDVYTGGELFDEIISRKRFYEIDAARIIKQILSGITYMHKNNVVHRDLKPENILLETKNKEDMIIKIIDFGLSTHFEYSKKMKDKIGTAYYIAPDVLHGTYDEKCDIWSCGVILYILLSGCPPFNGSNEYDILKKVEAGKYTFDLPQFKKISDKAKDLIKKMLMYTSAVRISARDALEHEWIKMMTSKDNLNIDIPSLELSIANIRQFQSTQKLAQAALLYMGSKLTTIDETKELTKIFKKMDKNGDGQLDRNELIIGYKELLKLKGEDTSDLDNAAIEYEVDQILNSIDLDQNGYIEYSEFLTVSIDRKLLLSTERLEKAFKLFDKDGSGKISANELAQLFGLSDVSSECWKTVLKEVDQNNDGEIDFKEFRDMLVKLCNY

Sequence of L-lactate dehydrogenase (Plasmodium falciparum (isolate CDC / Honduras)) (Q27743 whole entry, looked up): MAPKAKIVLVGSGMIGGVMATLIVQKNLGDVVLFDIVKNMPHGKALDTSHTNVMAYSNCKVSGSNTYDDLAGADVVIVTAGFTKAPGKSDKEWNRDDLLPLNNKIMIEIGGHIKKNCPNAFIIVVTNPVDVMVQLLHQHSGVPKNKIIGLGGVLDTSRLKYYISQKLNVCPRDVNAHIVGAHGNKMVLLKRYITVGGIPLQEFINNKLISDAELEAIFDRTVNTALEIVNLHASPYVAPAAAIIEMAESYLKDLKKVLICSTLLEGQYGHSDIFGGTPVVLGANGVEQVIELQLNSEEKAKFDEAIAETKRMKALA
Sequence of Protein kinase 7 (PK7), Plasmodium falciparum 3D7 (PF3D7_0213400) (Q7YTF7 1-343): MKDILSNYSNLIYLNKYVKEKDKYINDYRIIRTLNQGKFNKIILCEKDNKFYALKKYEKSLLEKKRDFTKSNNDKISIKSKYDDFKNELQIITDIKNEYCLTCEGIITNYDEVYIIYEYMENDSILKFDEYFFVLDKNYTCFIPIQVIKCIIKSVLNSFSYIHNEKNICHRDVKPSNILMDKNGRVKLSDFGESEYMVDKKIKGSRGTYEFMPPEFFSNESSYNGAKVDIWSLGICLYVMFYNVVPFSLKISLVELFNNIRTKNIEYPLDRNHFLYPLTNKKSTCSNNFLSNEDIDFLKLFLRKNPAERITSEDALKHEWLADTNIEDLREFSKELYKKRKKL
Sequence of Calcium-dependent protein kinase 1 (Plasmodium falciparum (isolate 3D7)) (P62344 whole entry, looked up): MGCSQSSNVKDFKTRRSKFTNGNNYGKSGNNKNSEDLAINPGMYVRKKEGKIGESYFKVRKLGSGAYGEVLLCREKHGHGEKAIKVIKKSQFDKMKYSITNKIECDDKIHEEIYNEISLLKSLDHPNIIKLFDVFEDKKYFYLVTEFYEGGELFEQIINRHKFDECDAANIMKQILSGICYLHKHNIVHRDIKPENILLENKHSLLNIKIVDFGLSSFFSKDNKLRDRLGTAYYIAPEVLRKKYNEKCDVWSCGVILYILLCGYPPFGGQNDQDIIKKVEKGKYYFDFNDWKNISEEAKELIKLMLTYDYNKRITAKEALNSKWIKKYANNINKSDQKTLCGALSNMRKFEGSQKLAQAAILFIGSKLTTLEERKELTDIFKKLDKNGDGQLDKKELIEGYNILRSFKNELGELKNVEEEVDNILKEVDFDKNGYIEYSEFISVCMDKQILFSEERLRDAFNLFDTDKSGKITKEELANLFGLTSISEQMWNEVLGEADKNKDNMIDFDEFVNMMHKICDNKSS
Sequence of Plasmodium falciparum protein kinase 6 (PK6, PF3D7_1337100) (Q8IDW1 1-305): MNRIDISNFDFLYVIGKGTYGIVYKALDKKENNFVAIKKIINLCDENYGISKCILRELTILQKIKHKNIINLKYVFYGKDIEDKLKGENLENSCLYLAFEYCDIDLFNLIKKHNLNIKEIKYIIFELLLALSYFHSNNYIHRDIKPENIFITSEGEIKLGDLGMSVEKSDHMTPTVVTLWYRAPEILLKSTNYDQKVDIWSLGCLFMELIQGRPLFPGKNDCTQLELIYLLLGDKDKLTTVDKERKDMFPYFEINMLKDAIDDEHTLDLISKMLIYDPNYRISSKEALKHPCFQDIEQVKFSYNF

In general, inhibition refers to the drop in the measured response relative to a control, in per cent. Consider `O=C(O)CCCN1CCCC(=C(c2ccccc2)c2ccccc2)C1`, for which the growth inhibition in test [1] was 2%; in test [4], 82% (active). Also, the inhibition was -5% in test [2] and 0% in test [3]. Moreover, the result in test [5], in test [6], in test [7] and in test [8] was inactive.

As to `Clc1ccc(OCc2ccccc2)c(-c2nc(-c3nc4ccc(Cl)cc4[nH]3)cs2)c1`, the growth inhibition in test [1] is 60% (active); in test [4] it was 99% (active). Also, the inhibition in test [2] was -9%; in test [3], -3%. Further, the outcome in test [5], in test [6], in test [7] and in test [8] was inactive.

With `CC(C)CCN1CCCN(Cc2ccc(C(=O)Nc3ccc(Cl)cc3)cc2)CC1`, the growth inhibition in test [1] is 15%; in test [4], 94% (active). The inhibition in test [2] was 46%; in test [3], 4%. Moreover, the outcome in test [5], in test [6], in test [7] and in test [8] was inactive.

Regarding `Cc1cc(N(C)C)nc(Nc2ccc(NS(=O)(=O)c3ccccc3)cc2)n1`, the growth inhibition is 11% in test [1] and 92% (active) in test [4]. The inhibition is -3% in test [2] and -1% in test [3]. The result in test [5], in test [6], in test [7] and in test [8] was inactive.

With `Cc1[nH]c(C)c(-c2ccc(-c3ccccc3)nc2)c(=O)c1Br`, the growth inhibition in test [1] is 95% (active); in test [4], 96% (active). The inhibition in test [2] was -3%; in test [3] it was -1%. Also, the outcome in test [5], in test [6], in test [7] and in test [8] was inactive.

As to `O=C(N[C@H]1CCN(Cc2ccc(OCCCN3CCCCC3)cc2)C1)c1cc(Cl)cc(Cl)c1`, the figures for the growth inhibition in test [1] and in test [4] were 35% and 99% (active), respectively. Further, the inhibition was 13% in test [2] and -1% in test [3]. For the same compound, the outcome in test [5], in test [6], in test [7] and in test [8] was inactive.

Take `CCC(C)NS(=O)(=O)c1ccc2nc(Nc3ccc(C)cc3)n(C3CCCCC3C)c2c1` (stereo not drawn): the figures for the growth inhibition in test [1] and in test [4] were 99% (active) and 95% (active), respectively. The inhibition in test [2] and in test [3] was 1% throughout. In addition, the result in test [5], in test [6], in test [7] and in test [8] was inactive.

`O=C(/C=C/c1ccc(Cl)c(Cl)c1)NCCCCCN1CCC(NC(=O)Nc2ccc3c(c2)OCO3)CC1`: the figures for the growth inhibition in test [1] and in test [4] were 5% and 103% (active), respectively. For the same compound, the inhibition in test [2] is 12%; in test [3], 6%. In addition, the outcome in test [5], in test [6], in test [7] and in test [8] was inactive.

In the case of `CCCC(=O)Nc1ccc(OCCCN(Cc2cccc(C(F)(F)F)c2)c2ccc(C#N)c(C(F)(F)F)c2)cc1`, the values for the growth inhibition in test [1] and in test [4] were 89% (active) and 90% (active), respectively. Moreover, the inhibition in test [2] was -12%; in test [3], -5%. The result in test [5], in test [6], in test [7] and in test [8] was inactive.

Consider `COc1ccc(CC(=O)Nc2ccc(-c3cccc(-c4nc5c(C)cccc5[nH]4)c3)cc2)cc1O`, for which the values for the growth inhibition in test [1] and in test [4] were 30% and 96% (active), respectively. For the same compound, the inhibition in test [2] was 6%; in test [3], 4%. For the same compound, the outcome in test [5], in test [6], in test [7] and in test [8] was inactive.

`COC(=O)c1ccc(NC(=O)Nc2cccc(CCNCc3ccccc3)c2)cc1`: the growth inhibition in test [1] was 10%; in test [4], 96% (active). Moreover, the inhibition in test [2] is 2%; in test [3] it was 6%. Also, the result in test [5], in test [6], in test [7] and in test [8] was inactive.

`NC1CCN(Cc2cccc(-c3ccc(-c4nc5ccccc5[nH]4)s3)c2)C1` (stereo not drawn): the growth inhibition in test [1] is 62% (active); in test [4], 100% (active). Moreover, the inhibition in test [2] is 36%; in test [3] it was -1%. For the same compound, the outcome in test [5], in test [6], in test [7] and in test [8] was inactive.

In the case of `c1ccc2[nH]c(-c3ccc(-c4ccc(CN5CCCCC5)cc4)cc3)nc2c1`, the growth inhibition in test [1] is 100% (active); in test [4], 99% (active). Besides, the inhibition was 27% in test [2] and 2% in test [3]. The outcome in test [5], in test [6], in test [7] and in test [8] was inactive.

Consider `CC[C@H](C)CNC(=O)c1ccnc(-c2ccc(CNC3Cc4ccccc4C3)cc2)c1`, for which the values for the growth inhibition in test [1] and in test [4] were 87% (active) and 102% (active), respectively. The inhibition in test [2] is 18%; in test [3] it was -3%. Also, the result in test [5], in test [6], in test [7] and in test [8] was inactive.

As for `Cc1[nH]c(C)c(-c2ccc(Oc3ccc(Cl)cc3Cl)cc2)c(=O)c1Br`, the growth inhibition in test [1] is 94% (active); in test [4], 98% (active). For the same compound, the inhibition in test [2] was 3%; in test [3] it was -5%. In addition, the outcome in test [5], in test [6], in test [7] and in test [8] was inactive.

As to `COc1ccc2c(c1)CC1CN(CCCCNC(=O)c3ccc(NC(=O)c4cc(Cl)cc(Cl)c4)cc3)CCN1C2` (stereo not drawn), the values for the growth inhibition in test [1] and in test [4] were 57% (active) and 101% (active), respectively. In addition, the inhibition is 7% in test [2] and 1% in test [3]. In addition, the result in test [5], in test [6], in test [7] and in test [8] was inactive.

In the case of `O=C(NCCCc1ccccc1)c1ccc(O)c(-c2cc(Cl)cc(Cl)c2)c1`, the growth inhibition in test [1] is 98% (active); in test [4] it was 99% (active). For the same compound, the results for the inhibition in test [2] and in test [3] were -1% and -3%, respectively. For the same compound, the outcome in test [5], in test [6], in test [7] and in test [8] was inactive.

In the case of `CN(C)CCCOc1ccc(CNCc2cccc(Oc3ccc(Cl)cc3)c2)cc1`, the growth inhibition in test [1] is 30%; in test [4], 100% (active). The inhibition was 52% (active) in test [2] and 0% in test [3]. Also, the result in test [5], in test [6], in test [7] and in test [8] was inactive.

Consider `CS(=O)(=O)c1ccc(CCNCc2ccc(-c3ccc(CNC4Cc5ccccc5C4)cc3)nc2)cc1`, for which the growth inhibition in test [1] is 80% (active); in test [4], 100% (active). The inhibition was 18% in test [2] and -3% in test [3]. For the same compound, the result in test [5], in test [6], in test [7] and in test [8] was inactive.

For `O=C(Nc1ccc(OC2CCN(Cc3ccco3)CC2)c(Cl)c1)c1ccc2ncccc2c1`, the growth inhibition is 40% in test [1] and 97% (active) in test [4]. The inhibition in test [2] is -5%; in test [3], -4%. In addition, the outcome in test [5], in test [6], in test [7] and in test [8] was inactive.

For the compound `FC(F)(F)c1ccc2nc(-c3ccc(-c4cccc(CNCc5ccccc5)c4)cc3)[nH]c2c1`, the growth inhibition in test [1] is 43%; in test [4] it was 100% (active). Moreover, the inhibition in test [2] is -2%; in test [3], -5%. Besides, the result in test [5], in test [6], in test [7] and in test [8] was inactive.
